# Data as given in PubChem BioAssay.
# Unmarked numbers belong to inactive results. Inconclusive results are not listed. Active and inactive are the calls of the source.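 Rule for the calls, unless noted: active = normalized viability below 100% at a tested concentration; inactive = the rest.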
# Assays:
# [1] = viability loss in pontine glioma line – cell-based, SU-DIPG-XVII, MIPE5.0, CellTiter-Glo, qHTS, dose response (AID 1347060; cut-off not given, nearly all actives have AC50 up to about 26 µM;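 note: cells exposed to compound for 48 hours before viability readout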); conditions: CellTiter-Glo ATP luminescence
# [2] = viability loss in pontine glioma line – cell-based, SU-DIPG-XIII, MIPE4.0, CellTiter-Glo, qHTS, dose response (AID 1347061; cut-off not given, nearly all actives have AC50 up to about 37 µM;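 note: cells exposed to compound for 48 hours before readout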); conditions: CellTiter-Glo ATP luminescence
# [3] = viability loss in pontine glioma line – cell-based, JHH-DIPG-1, MIPE4.0, CellTiter-Glo, qHTS, dose response (AID 1347062; cut-off not given, nearly all actives have AC50 up to about 27 µM;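 note: cells exposed to compound for two days before readout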); conditions: JHH-DIPG-1 viability, CellTiter-Glo ATP luminescence
# [4] = viability loss in pontine glioma line – cell-based, SU-DIPG-IV, MIPE4.0, CellTiter-Glo, qHTS, dose response (AID 1347063; cut-off not given, nearly all actives have AC50 up to about 30 µM;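 note: compound exposure lasted 48 hours before the viability readout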); conditions: CellTiter-Glo ATP luminescence
# [5] = viability loss in pontine glioma line – cell-based, SU-DIPG-XIII, MIPE5.0, CellTiter-Glo, qHTS, dose response (AID 1347064; cut-off not given, nearly all actives have AC50 up to about 23 µM;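 note: cells exposed to compound for 48 hours before the viability read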); conditions: CellTiter-Glo ATP luminescence
# [6] = viability loss in pontine glioma line – cell-based, SU-DIPG-XXV, MIPE5.0, CellTiter-Glo, qHTS, dose response (AID 1347065; cut-off not given, nearly all actives have AC50 up to about 26 µM;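 note: cells exposed to compound for 48 hours before ATP readout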); conditions: CellTiter-Glo ATP luminescence
# [7] = growth inhibition of DIPG cells – cell-based, MIPE4.0 library, CellTiter-Glo luminescence, qHTS (AID 1347066; cut-off not given, nearly all actives have AC50 up to about 30 µM;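 note: cells exposed to compound for 48 hours before readout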); conditions: SU-DIPG-VI viability, CellTiter-Glo ATP luminescence
# [8] = JHH-DIPG-1 glioma cell viability, MIPE5.0 library, CellTiter-Glo luminescence, qHTS (AID 1347067; cut-off not given, nearly all actives have AC50 up to about 26 µM;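 note: cells exposed to compound for 48 hours before readout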); conditions: JHH-DIPG-1 glioma viability, CellTiter-Glo ATP luminescence
# [9] = growth inhibition of DIPG cells – cell-based, MIPE5.0 library, qHTS (AID 1347068; cut-off not given, nearly all actives have IC50 up to about 30 µM); conditions: SU-DIPG-XXV viability
# [10] = drug combination growth inhibition, ovarian cancer – cell-based, oncology-focused library, rucaparib conditional, profiling panel (AID 1508598); conditions: patient-derived ovarian cancer cells, CellTiter-Glo viability, 144 h, stronger effect = lower value
compound,measurement,setting,value
Cc1cc(N2CCOCC2)cc2[nH]c(-c3c(NC[C@@H](O)c4cccc(Cl)c4)cc[nH]c3=O)nc12,AC50,[1],742 nM (active)
same,AC50,[2],1480 nM (active)
same,AC50,[3],13200 nM (active)
same,AC50,[4],7430 nM (active)
same,AC50,[5],209 nM (active)
same,AC50,[6],263 nM (active)
same,AC50,[7],52.6 nM (active)
same,AC50,[8],3720 nM (active)
same,outcome,[9],inactive
same,viability,"[10]; at 0.000305 µM, OCI-C5x cells, with rucaparib 10 µM, 100% = cells with rucaparib alone",117%
same,viability,"[10]; at 0.000305 µM, OCI-C5x cells, without rucaparib",119%
same,viability,"[10]; at 0.000305 µM, OCI-P5x cells, with rucaparib 20 µM, 100% = cells with rucaparib alone",135%
same,viability,"[10]; at 0.000305 µM, OCI-P5x cells, without rucaparib",99.5% (active)
same,viability,"[10]; at 0.00122 µM, OCI-C5x cells, with rucaparib 10 µM, 100% = cells with rucaparib alone",126%
same,viability,"[10]; at 0.00122 µM, OCI-C5x cells, without rucaparib",114%
same,viability,"[10]; at 0.00122 µM, OCI-P5x cells, with rucaparib 20 µM, 100% = cells with rucaparib alone",133%
same,viability,"[10]; at 0.00122 µM, OCI-P5x cells, without rucaparib",97.6% (active)
same,viability,"[10]; at 0.00488 µM, OCI-C5x cells, with rucaparib 10 µM, 100% = cells with rucaparib alone",123%
same,viability,"[10]; at 0.00488 µM, OCI-C5x cells, without rucaparib",109%
same,viability,"[10]; at 0.00488 µM, OCI-P5x cells, with rucaparib 20 µM, 100% = cells with rucaparib alone",130%
same,viability,"[10]; at 0.00488 µM, OCI-P5x cells, without rucaparib",98.9% (active)
same,viability,"[10]; at 0.0195 µM, OCI-C5x cells, with rucaparib 10 µM, 100% = cells with rucaparib alone",119%
same,viability,"[10]; at 0.0195 µM, OCI-C5x cells, without rucaparib",118%
same,viability,"[10]; at 0.0195 µM, OCI-P5x cells, with rucaparib 20 µM, 100% = cells with rucaparib alone",133%
same,viability,"[10]; at 0.0195 µM, OCI-P5x cells, without rucaparib",96.1% (active)
same,viability,"[10]; at 0.0781 µM, OCI-C5x cells, with rucaparib 10 µM, 100% = cells with rucaparib alone",126%
same,viability,"[10]; at 0.0781 µM, OCI-C5x cells, without rucaparib",123%
same,viability,"[10]; at 0.0781 µM, OCI-P5x cells, with rucaparib 20 µM, 100% = cells with rucaparib alone",118%
same,viability,"[10]; at 0.0781 µM, OCI-P5x cells, without rucaparib",83.6% (active)
same,viability,"[10]; at 0.313 µM, OCI-C5x cells, with rucaparib 10 µM, 100% = cells with rucaparib alone",123%
same,viability,"[10]; at 0.313 µM, OCI-C5x cells, without rucaparib",123%
same,viability,"[10]; at 0.313 µM, OCI-P5x cells, with rucaparib 20 µM, 100% = cells with rucaparib alone",79.9% (active)
same,viability,"[10]; at 0.313 µM, OCI-P5x cells, without rucaparib",66.6% (active)
same,viability,"[10]; at 1.25 µM, OCI-C5x cells, with rucaparib 10 µM, 100% = cells with rucaparib alone",133%
same,viability,"[10]; at 1.25 µM, OCI-C5x cells, without rucaparib",126%
same,viability,"[10]; at 1.25 µM, OCI-P5x cells, with rucaparib 20 µM, 100% = cells with rucaparib alone",41.4% (active)
same,viability,"[10]; at 1.25 µM, OCI-P5x cells, without rucaparib",53.5% (active)
same,viability,"[10]; at 5 µM, OCI-C5x cells, with rucaparib 10 µM, 100% = cells with rucaparib alone",37.3% (active)
same,viability,"[10]; at 5 µM, OCI-C5x cells, without rucaparib",80.4% (active)
same,viability,"[10]; at 5 µM, OCI-P5x cells, with rucaparib 20 µM, 100% = cells with rucaparib alone",0.53% (active)
same,viability,"[10]; at 5 µM, OCI-P5x cells, without rucaparib",12.5% (active)
